Assay [1] in a line: qHTS assay to identify small molecule antagonists of the glucocorticoid receptor (GR) signaling pathway - cell viability counter screen (AID 720693). Also: nearly all actives have a fitted effect of over 55% in size. Also: potency is read from the fitted curve at half-maximal effect.
Assay [2] in a line: qHTS assay for identifying genotoxic compounds that show differential cytotoxicity against isogenic chicken DT40 cell lines with known DNA damage response pathways - wild type cell line (AID 743012). Also: nearly all actives have a fitted effect of over 60% in size. Also: potency is read from the fitted curve at half-maximal effect. The method in brief:
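Cells (DT40 wild type, 300/well) are treated with DMSO-dissolved compounds after a ~0.5 h pre-incubation and kept 40 h at 37 C/5% CO2. Viability is then measured by CellTiter-Glo luminescence following 30 min at room temperature.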

Assay [3] in a line: qHTS assay for identifying genotoxic compounds that show differential cytotoxicity against isogenic chicken DT40 cell lines with known DNA damage response pathways - Rev3 mutant cell line (AID 743014). Also: nearly all actives have a fitted effect of over 55% in size. Also: potency is read from the fitted curve at half-maximal effect.
The nature of assay [4]: qHTS assay for identifying genotoxic compounds that show differential cytotoxicity against isogenic chicken DT40 cell lines with known DNA damage response pathways - Rad54/Ku70 mutant cell line (AID 743015). Also: nearly all actives have a fitted effect of over 60% in size. Also: potency is read from the fitted curve at half-maximal effect.
The nature of assay [5]: qHTS assay to identify small molecule antagonists of the androgen receptor (AR) signaling pathway - cell viability counter screen (AID 743033; also: nearly all actives have a fitted effect of over 45% in size; also: potency is read from the fitted curve at half-maximal effect).
A short description of assay [6]: qHTS assay to identify small molecule antagonists of the androgen receptor (AR) signaling pathway using the MDA cell line - cell viability counter screen (AID 743041; also: nearly all actives have a fitted effect of over 45% in size; also: potency is read from the fitted curve at half-maximal effect). Put shortly: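 Cells were plated at 3,000 per well and left 5 h. Compounds in DMSO were then pinned in, followed by R1881. After 16 h at 37C, CellTiter-Fluor fluorescence gave viability.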
Assay [7] in a line: qHTS assay to identify small molecule antagonists of the thyroid receptor (TR) signaling pathway - cell viability counter screen (AID 743064). Also: nearly all actives have a fitted effect of over 50% in size. Also: potency is read from the fitted curve at half-maximal effect. Put shortly: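 GH3.TRE-Luc rat pituitary cells carrying a TRE-luciferase reporter were treated with compound plus 1 nM T3 (final) for 23.5 h at 37 °C. Viability was then read in the same wells by CellTiter-Fluor fluorescence after a further 30 min.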

Assay [8] concerns thyroid hormone receptor (rat, GH3 cells). As to the kind of experiment: qHTS assay to identify small molecule agonists of the thyroid receptor (TR) signaling pathway (AID 743066; calls by dose curve).
Assay [9] is described as follows: qHTS assay to identify small molecule antagonists of the estrogen receptor alpha (ER-alpha) signaling pathway - cell viability counter screen (AID 743074; calls by dose curve;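 also: HEK293 cells carrying ER-alpha-UAS-bla reporter stimulated with 17beta-estradiol; nearly all actives have a fitted effect of over 45% in size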; also: potency is read from the fitted curve at half-maximal effect).
Assay [10] can be described thus: qHTS assay to identify small molecule antagonists of the estrogen receptor alpha (ER-alpha) signaling pathway using the BG1 cell line - cell viability counter screen (AID 743081).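 Also: compound given together with 17beta-estradiol as the ER stimulus; nearly all actives have a fitted effect of over 45% in size.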 Also: potency is read from the fitted curve at half-maximal effect.
For a further assay, the target named is Aromatase (Homo sapiens) (UniProt P11511). As to the kind of experiment: qHTS assay to identify aromatase inhibitors (AID 743083). Also: nearly all actives have a fitted effect of over 55% in size. Also: potency is read from the fitted curve at half-maximal effect.
Assay [11] concerns the target Estrogen receptor (Homo sapiens) (UniProt P03372). As to the kind of experiment: qHTS assay to identify small molecule agonists of the estrogen receptor alpha (ER-alpha) signaling pathway (AID 743075; calls by dose curve; also: potency is read from the fitted curve at half-maximal effect).
Assay [12] has the same target. As to the kind of experiment: qHTS assay to identify small molecule agonists of the estrogen receptor alpha (ER-alpha) signaling pathway using the BG1 cell line (AID 743079). Also: nearly all actives have a fitted effect of over 20% in size. Also: potency is read from the fitted curve at half-maximal effect. The conditions noted are these: BG1Luc4E2 cells, ERE-luciferase agonist, 22 h; activation: at 70.3 µM (top of the series).
Assay [13] in a line: qHTS assay to identify small molecule antagonists of the estrogen receptor alpha (ER-alpha) signaling pathway using the BG1 cell line (AID 743080; calls by dose curve;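 also: BG1 cells stimulated with 17beta-estradiol alongside compound; nearly all actives have a fitted effect of over 25% in size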; also: potency is read from the fitted curve at half-maximal effect). The method in brief:
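BG1Luc4E2, endogenous ER-alpha, 4xERE-luc; 5 d charcoal-stripped FBS, phenol red free; 24 h plating; cpd + 17beta-estradiol 21.5 h, 37 C/5% CO2; CellTiter-Fluor viability 30 min, then ONE-Glo luciferase 30 min RT.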

A short description of assay [14]: qHTS assay to identify small molecule antagonists of the thyroid receptor (TR) signaling pathway (AID 743065). Also: nearly all actives have a fitted effect of over 55% in size. Also: potency is read from the fitted curve at half-maximal effect. The method in brief:
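Antagonism measured as loss of luciferase signal in GH3 cells stably carrying a TRE-luciferase reporter, co-treated with compound and T3 (1 nM final) for 23.5 h at 37 C. Viability was read in the same well by CellTiter-Fluor.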

Assay [15] has as its target Estrogen receptor (Homo sapiens) (UniProt P03372). As to the kind of experiment: qHTS assay to identify small molecule antagonists of the estrogen receptor alpha (ER-alpha) signaling pathway (AID 743069; active = well fitted curve in the direction sought with a large enough effect in the signal ratio in the repeat runs, not every such curve was filed as active; inconclusive = weak or mixed curves, or effect the other way; inactive = no such curve, though single readings can be large or run the other way; the % refers to the signal ratio; also: potency is read from the fitted curve at half-maximal effect). Put shortly: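 ER-alpha-UAS-bla GripTite HEK293 line; 2% charcoal-stripped FBS overnight; plated, 4 hr 37C/5% CO2; cpd in DMSO + 17beta-estradiol, 18 hr 37C; LiveBLAzer B/G FRET substrate 2 hr RT; fluorescence intensity.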

For assay [16], the target named is Androgen receptor (Homo sapiens) (UniProt P10275). As to the kind of experiment: qHTS assay to identify small molecule agonists of the androgen receptor (AR) signaling pathway using the MDA cell line (AID 743040; also: nearly all actives have a fitted effect of over 20% in size). Put shortly: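 Cells plated, 5 h at 37C/0% CO2; compound or DMSO pinned; 16 h at 37C; ONE-Glo added; luminescence measured after 30 min at room temperature. Reporter line: MDA-kb2 with MMTV-luciferase responsive to AR and GR.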

Assay [17] has the same target. As to the kind of experiment: qHTS assay to identify small molecule antagonists of the androgen receptor (AR) signaling pathway using the MDA cell line (AID 743042). Put shortly:
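Antagonist mode: compounds plus R1881 agonist added to MDA-kb2 AR-luc cells, incubated 16 h at 37C. Luciferase reporter luminescence quantified, with multiplexed CellTiter-Fluor readout for cell viability.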

The target is the same in assay [18]. As to the kind of experiment: qHTS assay to identify small molecule agonists of the androgen receptor (AR) signaling pathway (AID 743036; active = well fitted activation curve with a large enough effect in the signal ratio in the repeat runs, with a control signal flat, not every such curve was filed as active; inconclusive = weak or mixed curves, or effect the other way; inactive = no such curve, though single readings can be large or run the other way; the % refers to the signal ratio). Put shortly: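 HEK293 cells stably carrying a UAS-driven beta-lactamase reporter (GeneBLAzer AR-UAS-bla-GripTite) were plated at 2,000 cells/well, rested 4 h at 37C, then exposed to compounds in DMSO for 16 h. LiveBLAzer B/G FRET substrate was added for 2 h at room temperature; fluorescence read.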

The structures appear in SMILES notation. Several values for one entry are separate records, joined by “and”; a condition that tells them apart may be missing. Equal entries are not always repeated. Activity calls are given as the source filed them. Unless noted, calls follow the shape of the dose curve; as a rule, active = well fitted curve in the direction sought with a large enough effect in the repeat runs; inconclusive = weak or mixed curves; inactive = no such curve, though single readings can be large; an effect the other way counts as inactive or inconclusive.

Sequence of Androgen receptor (Homo sapiens) (P10275 whole entry, looked up): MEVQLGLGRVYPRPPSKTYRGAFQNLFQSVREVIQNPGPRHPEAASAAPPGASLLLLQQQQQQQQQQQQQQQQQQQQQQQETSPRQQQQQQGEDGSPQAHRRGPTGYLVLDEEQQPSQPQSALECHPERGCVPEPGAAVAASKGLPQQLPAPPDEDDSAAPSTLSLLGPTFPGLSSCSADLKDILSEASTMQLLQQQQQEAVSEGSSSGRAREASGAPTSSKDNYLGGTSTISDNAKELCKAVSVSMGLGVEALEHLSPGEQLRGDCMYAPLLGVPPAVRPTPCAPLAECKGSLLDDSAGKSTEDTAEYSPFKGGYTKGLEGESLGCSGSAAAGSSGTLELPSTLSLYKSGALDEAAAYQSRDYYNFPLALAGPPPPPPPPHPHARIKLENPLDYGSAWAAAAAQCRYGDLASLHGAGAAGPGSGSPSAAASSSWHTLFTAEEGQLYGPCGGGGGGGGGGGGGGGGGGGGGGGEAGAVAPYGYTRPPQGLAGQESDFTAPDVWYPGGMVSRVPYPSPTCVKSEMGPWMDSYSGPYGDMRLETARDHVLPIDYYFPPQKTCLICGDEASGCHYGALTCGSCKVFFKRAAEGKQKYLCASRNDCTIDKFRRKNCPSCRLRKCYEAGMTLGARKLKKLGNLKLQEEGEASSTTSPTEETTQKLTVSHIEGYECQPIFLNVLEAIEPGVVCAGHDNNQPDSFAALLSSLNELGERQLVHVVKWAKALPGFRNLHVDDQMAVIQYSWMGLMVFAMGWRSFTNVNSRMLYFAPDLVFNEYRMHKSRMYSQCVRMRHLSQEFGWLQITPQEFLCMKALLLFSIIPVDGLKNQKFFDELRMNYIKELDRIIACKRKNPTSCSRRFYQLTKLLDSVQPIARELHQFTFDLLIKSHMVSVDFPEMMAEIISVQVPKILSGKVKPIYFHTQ
Sequence of Estrogen receptor (Homo sapiens) (P03372 whole entry, looked up): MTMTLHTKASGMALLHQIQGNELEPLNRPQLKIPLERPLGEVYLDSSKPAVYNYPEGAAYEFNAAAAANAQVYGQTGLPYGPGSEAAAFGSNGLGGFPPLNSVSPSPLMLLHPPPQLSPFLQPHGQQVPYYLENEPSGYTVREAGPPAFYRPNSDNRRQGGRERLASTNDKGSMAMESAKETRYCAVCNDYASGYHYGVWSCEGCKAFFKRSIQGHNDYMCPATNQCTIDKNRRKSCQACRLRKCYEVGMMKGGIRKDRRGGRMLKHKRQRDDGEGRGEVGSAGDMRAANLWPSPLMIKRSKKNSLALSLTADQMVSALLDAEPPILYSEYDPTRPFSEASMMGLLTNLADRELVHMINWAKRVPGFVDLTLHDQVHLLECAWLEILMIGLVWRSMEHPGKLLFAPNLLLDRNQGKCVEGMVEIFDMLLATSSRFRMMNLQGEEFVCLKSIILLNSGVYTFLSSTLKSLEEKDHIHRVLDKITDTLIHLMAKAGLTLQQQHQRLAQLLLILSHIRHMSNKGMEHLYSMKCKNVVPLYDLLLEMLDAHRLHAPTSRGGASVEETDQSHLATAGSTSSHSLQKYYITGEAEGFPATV
Sequence of Aromatase (Homo sapiens) (P11511 whole entry, looked up): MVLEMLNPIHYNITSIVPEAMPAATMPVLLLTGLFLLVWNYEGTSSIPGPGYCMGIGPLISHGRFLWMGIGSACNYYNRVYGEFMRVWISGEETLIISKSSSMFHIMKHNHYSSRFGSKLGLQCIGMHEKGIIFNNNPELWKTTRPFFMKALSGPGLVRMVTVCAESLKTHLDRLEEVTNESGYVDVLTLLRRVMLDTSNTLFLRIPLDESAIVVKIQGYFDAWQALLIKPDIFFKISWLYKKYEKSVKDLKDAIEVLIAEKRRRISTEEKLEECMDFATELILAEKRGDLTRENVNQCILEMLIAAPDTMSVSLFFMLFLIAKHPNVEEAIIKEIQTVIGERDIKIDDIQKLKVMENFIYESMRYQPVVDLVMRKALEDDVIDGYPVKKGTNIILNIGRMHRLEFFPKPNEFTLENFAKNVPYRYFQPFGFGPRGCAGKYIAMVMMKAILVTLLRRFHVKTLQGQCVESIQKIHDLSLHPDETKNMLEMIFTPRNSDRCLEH

In the case of `CNN`, the Potency entry in assay [1], in [2], in [3], in assay [4], in assay [5] and in [6] was “inactive” in each case. Also, the Potency result (in assay [7]; in [8]; in assay [9]; in assay [10]; with Aromatase (Homo sapiens)) was “inactive” in each case.
Regarding `O=c1c2ccccc2c(=O)c2c1cc(Cl)c1[nH]c3c([nH]c12)c(Cl)cc1c(=O)c2ccccc2c(=O)c13`, the Potency entry in assay [1], in assay [2], in assay [3], in [4], in assay [5] and in [6] was “inactive” in each case. The Potency entry in [7], in assay [8], in [9], in assay [11], in assay [12] and in [13] was “inactive” each time. The Potency entry (in [10]; in the assay with Aromatase (Homo sapiens)) was “inactive” in each case.
`Brc1cccc(-c2ccccc2)c1`: the Potency entry in assay [1], in [2], in assay [3], in [4], in [5] and in [6] was “inactive” each time. Also, the Potency result (in assay [14]; in assay [8]; in [9]; in assay [11]; in [10]; in the assay with Aromatase (Homo sapiens)) was “inactive” throughout.
Take `CC(=O)[O-].CC(=O)[O-].[Co+2]`: the Potency entry in assay [1], in [2], in assay [3], in assay [4], in assay [5] and in [6] was “inactive” throughout. For the same compound, the Potency result (in [7]; in [8]; in [9]; in assay [10]; in the assay with Aromatase (Homo sapiens)) was “inactive” each time.
On to `[F][Sn]([c]1ccccc1)([c]1ccccc1)[c]1ccccc1`, for which the Potency in assay [1] is 0.977 µM (active); in assay [2], 0.243 µM (active); in assay [3], 0.433 µM (active); in assay [4] it was 0.306 µM (active); in assay [5], 1.23 µM (active); in [6], 3.86 µM (active). The Potency in assay [7] was 770 nM (active); in [9] it was 1.1 µM (active); in assay [11], 2.19 µM [inconclusive] (active); in assay [13] it was 1.93 µM (active); in [10], 7.7 µM (active).
For the compound `O=[N+]([O-])c1ccc(CCl)cc1`, the Potency result in assay [1], in assay [2], in [3], in assay [4], in assay [5] and in assay [6] was “inactive” throughout. Also, the Potency entry in [8], in assay [15], in [9], in assay [11], in assay [12] and in assay [10] was “inactive” in each case. Besides, the Potency entry with Aromatase (Homo sapiens) was “inactive”.
In the case of `COCCC#N`, the Potency result in assay [1], in assay [2], in assay [3], in assay [4], in assay [5] and in assay [6] was “inactive” each time. For the same compound, the Potency result (in assay [14]; in assay [8]; in [9]; in assay [10]; with Aromatase (Homo sapiens)) was “inactive” throughout.
In the case of `Clc1ccc(C(Cl)(Cl)Cl)cc1Cl`, the Potency result in assay [1], in assay [2], in assay [3], in assay [4], in assay [5] and in assay [6] was “inactive” in each case. Besides, the Potency entry in assay [15], in assay [9], in assay [11], in assay [12], in [13] and in [10] was “inactive” throughout. Further, the Potency result in the assay with Aromatase (Homo sapiens) is “inactive”.
Turning to `O=C1C(Cl)=C(Cl)C(=O)C(Cl)=C1Cl`, the Potency is 38.9 µM (active) in assay [1]; 13.6 µM (active) and 9.69 µM (active) in assay [2]; 8.6 µM (active) and 6.86 µM (active) in assay [3]; 17.3 µM (active) and 21.9 µM (active) in assay [5]; 34.2 µM (active) and 30.6 µM (active) in [17]; 15.3 µM (active) and 13.7 µM (active) in [7]. The Potency in assay [14] is 9.65 µM (active) and 5.45 µM (active); in assay [15], 54.9 µM [inconclusive] (active); in [11], 43.7 µM [activator] (active); in the assay with Aromatase (Homo sapiens), 9.65 µM (active) and 9.69 µM (active). Further, the compound was called inactive in [16]. Besides, the Potency result in [8], in assay [9], in assay [12], in assay [13] and in [10] was “inactive” in each case.
Take `CCOP(=S)(OCC)SC(CCl)N1C(=O)c2ccccc2C1=O` (stereo unspecified): the Potency entry (in [1]; in assay [6]; in [8]; in assay [9]; with Aromatase (Homo sapiens)) was “inactive” each time. For the same compound, the Potency was 48.6 µM (active) in assay [2], 43.3 µM (active) in assay [3], 61.1 µM (active) in assay [4] and 61.1 µM (active) in assay [17]. Further, the result in assay [18] and in [16] was inactive.
Turning to `Cc1cc(C2CC2)nc(Nc2ccccc2)n1`, the Potency entry (in [1]; in [8]; in assay [9]; in assay [11]; with Aromatase (Homo sapiens)) was “inactive” each time. Moreover, the Potency in [2] was 24.3 µM (active); in [3], 30.6 µM (active); in assay [4] it was 24.3 µM (active); in assay [14] it was 54.5 µM (active); in assay [12], 9.69 µM (active).
With `C#CCO`, the Potency entry in assay [1], in [2], in [3], in assay [4], in [5] and in [6] was “inactive” in each case. For the same compound, the Potency result in assay [15], in assay [9], in assay [11], in assay [12], in [13] and in [10] was “inactive” throughout. The Potency entry with Aromatase (Homo sapiens) was “inactive”.

The values above are taken from PubChem BioAssay (Tox21).
